Source: PubChem BioAssay (NCI)
Values joined by “and” are separate entries in the source; they are usually repeats but may differ in a detail not shown here. Equal values may be shown once. Compounds without any hit were thinned out: in the full panel of roughly 79,000, 15% have a hit. A structure can be active in one record and inactive in another. Active and inactive are the calls of the source. Cut-off read from the data, not from the text of the source: active = growth inhibition above about 70%; inactive = the rest.

Legend:
[1] = NCI Yeast Anticancer Drug Screen. Data for the rad50 strain (AID 155);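 note: 0% = growth of vehicle-only cultures of the same strain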; conditions: S. cerevisiae rad50 strain growth inhibition; at 50.0 µM; stronger effect = higher value
Summary of the method: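 Cells are treated with compound, grown, and their growth is then scored against vehicle-only cultures of the same repair-deficient yeast strain.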

[2] = NCI Yeast Anticancer Drug Screen. Data for the mec2-1 strain (AID 157); conditions: S. cerevisiae mec2-1 strain, at 50.0 µM, stronger effect = higher value
Summary of the method: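 Test agents were screened against the mec2-1 yeast strain, with defined DNA repair or cell cycle alteration. Growth was scored as inhibition against vehicle-only controls.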

[3] = NCI Yeast Anticancer Drug Screen. Data for the sgs1 mgt1 strain (AID 161);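 note: 0% = growth of cultures given vehicle only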; conditions: S. cerevisiae sgs1 mgt1 strain, at 50.0 µM, stronger effect = higher value
Summary of the method: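 Mutant yeast exposed to compound; growth scored against vehicle-only wells.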

[4] = NCI Yeast Anticancer Drug Screen. Data for the cln2 rad14 strain (AID 165);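 note: 0% = growth equal to vehicle treated cultures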; conditions: S. cerevisiae cln2 rad14 strain, at 50.0 µM, stronger effect = higher value
Summary of the method: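 Growth of compound-exposed yeast (cln2 rad14 genotype) measured and expressed as inhibition relative to vehicle.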

[5] = NCI Yeast Anticancer Drug Screen. Data for the bub3 strain (AID 167); conditions: S. cerevisiae bub3 mutant strain, at 50.0 µM, stronger effect = higher value
Summary of the method: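 Part of a panel of yeast mutants defective in DNA damage repair or cell cycle regulation. Each strain is grown with compound, and inhibition is calculated relative to solvent-treated cultures.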

[6] = NCI Yeast Anticancer Drug Screen. Data for the mlh1 rad18 strain (AID 175); conditions: S. cerevisiae mlh1 rad18 strain growth inhibition; at 50.0 µM; stronger effect = higher value
Summary of the method: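 In this whole-cell yeast screen, a strain with altered DNA damage repair is challenged with compound, and its growth is measured against matched vehicle-treated controls.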

| SMILES | growth inhibition [1] | growth inhibition [2] | growth inhibition [3] | growth inhibition [4] | growth inhibition [5] | growth inhibition [6] |
| --- | --- | --- | --- | --- | --- | --- |
| NNC(=O)NC(N)=O | -48.6% (inactive) and -20.2% (inactive) | -26.1% (inactive) and -25.7% (inactive) | -27.2% (inactive) and -9.95% (inactive) | -20.4% (inactive) and -17.9% (inactive) | 1.2% (inactive) and -27.1% (inactive) | -4.3% (inactive) and -22.3% (inactive) |
| O=C(O)CCCCCCCCCCCCC1C=CCC1 (stereo not drawn) | -11.2% (inactive) and -0.55% (inactive) | -31.5% (inactive) and -17.9% (inactive) | 5.95% (inactive) and -4.1% (inactive) | -4.4% (inactive) and 9.45% (inactive) | -22.8% (inactive) and -16.8% (inactive) | -11.2% (inactive) and -6.05% (inactive) |
| C=CCN(CC=C)c1nc2ccccc2c(=O)[nH]1 | 39.6% (inactive) and -6.7% (inactive) | 24.2% (inactive) and -3.7% (inactive) | 22.5% (inactive) and -3.8% (inactive) | 7.9% (inactive) and -60.1% (inactive) | -2.25% (inactive) and -12.4% (inactive) | 17.2% (inactive) and 0.45% (inactive) |
| O=C(O)c1cccc(S(=O)(=O)O)c1 | -22.6% (inactive) and -9.2% (inactive) | -40.5% (inactive) and -8.4% (inactive) | -1.2% (inactive) and -9.2% (inactive) | -14.1% (inactive) and 13% (inactive) | -2.05% (inactive) and 0% (inactive) | 0.4% (inactive) and 2.45% (inactive) |
| OCC(O)C(O)C(O)C(O)[C@@H](O)c1nc2ccccc2[nH]1 (stereo partly drawn) | -5.1% (inactive) and -12.2% (inactive) | 3% (inactive) and -0.15% (inactive) | -2.75% (inactive) and -4.4% (inactive) | -34.5% (inactive) and -16.2% (inactive) | 2.8% (inactive) and 21.2% (inactive) | -3.8% (inactive) and 12.2% (inactive) |
| CCc1ccc(NCc2cc(OC)c(OC)c(OC)c2)cc1 | 22.8% (inactive) and 3.85% (inactive) | -3.9% (inactive) and -6.2% (inactive) | 25.9% (inactive) and 33% (inactive) | -4.45% (inactive) and -2.55% (inactive) | 40% (inactive) and 38.9% (inactive) | -55.3% (inactive) and -23.8% (inactive) |
| O=[N+]([O-])c1ccccc1S(=O)(=O)Oc1ccccc1 | 10.1% (inactive) and 54.7% (inactive) | 2.5% (inactive) and -9.2% (inactive) | 5.45% (inactive) and 46.3% (inactive) | -12.9% (inactive) and 1% (inactive) | -8.65% (inactive) and -14.5% (inactive) | 5.25% (inactive) and 32.4% (inactive) |
| CC(=O)Nc1ccc(C=O)cc1 | 13.1% (inactive) and 25.1% (inactive) | 3.5% (inactive) and 19.1% (inactive) | 14.8% (inactive) and 24.1% (inactive) | -18.1% (inactive) and 8.75% (inactive) | -4.15% (inactive) and -9.2% (inactive) | 4.9% (inactive) and 28% (inactive) |
| CCCC(=O)Oc1ccccc1C(C)C | 12.5% (inactive) and 2.75% (inactive) | 11.9% (inactive) and -21.8% (inactive) | 11% (inactive) and -5.25% (inactive) | 14.1% (inactive) and -8.9% (inactive) | 6.8% (inactive) and -0.15% (inactive) | 1.65% (inactive) and -19.6% (inactive) |
| N#CC(C#N)=CN1CCOCC1 | -0.6% (inactive) and 8.35% (inactive) | -24.1% (inactive) and 8.95% (inactive) | 1.75% (inactive) and -7.75% (inactive) | -22.5% (inactive) and 10.4% (inactive) | -0.6% (inactive) and -0.55% (inactive) | 4.1% (inactive) and -12.9% (inactive) |
| COc1ccc(-c2[nH]c(=O)n(C3OC(CO)C(O)C(O)C3O)c(=O)c2C#N)cc1 (stereo not drawn) | 7.65% (inactive) and 19.9% (inactive) | 5.4% (inactive) and 6.1% (inactive) | -8.55% (inactive) and 1.1% (inactive) | 36.9% (inactive) and 13.5% (inactive) | 6.95% (inactive) and 7.6% (inactive) | -78.4% (inactive) and -59% (inactive) |
| COc1ccc(C2c3cc(OC)c(OC)cc3CC(C(=O)O)C2C(=O)N(C)C)cc1OC (stereo not drawn) | -2.05% (inactive) and -30.2% (inactive) | 8% (inactive) and -4.6% (inactive) | 35.3% (inactive) and -0.15% (inactive) | 26.6% (inactive) and 10.1% (inactive) | 4.7% (inactive) and -4% (inactive) | 13.1% (inactive) and 1.9% (inactive) |
| CN(C)CC1CCCC(CN(C)C)C1=O (stereo not drawn) | -13.4% (inactive) and -21.9% (inactive) | 26.9% (inactive) and -9.95% (inactive) | -16% (inactive) and -39.5% (inactive) | 33% (inactive) and -30.4% (inactive) | -16.1% (inactive) and -22.1% (inactive) | -2% (inactive) and -13.8% (inactive) |
| O=[N+]([O-])c1ccc2[nH]c(=S)[nH]c(=S)c2c1 | -27.1% (inactive) and 17.1% (inactive) | -49.4% (inactive) and 35.7% (inactive) | 5.25% (inactive) and 51% (inactive) | 7.7% (inactive) and 36.5% (inactive) | -5.7% (inactive) and -1.3% (inactive) | 12.2% (inactive) and 16.4% (inactive) |
| Cc1ccc(S(=O)(=O)Nc2cc(=O)[nH]c3c2CCC3)cc1 | -2.05% (inactive) and 43.4% (inactive) | -4.75% (inactive) and 18.3% (inactive) | 9.25% (inactive) and -26.8% (inactive) | -52% (inactive) and 0.65% (inactive) | -18% (inactive) and 24.2% (inactive) | -6.2% (inactive) and 2.9% (inactive) |
| CC(=O)OC1CC2CCC1(C)C2(C)C (stereo not drawn) | 34.9% (inactive) and 30.8% (inactive) and -12.2% (inactive) | 26.9% (inactive) and 26.1% (inactive) and -20.2% (inactive) | 25.8% (inactive) and -34.8% (inactive) and -3.7% (inactive) | 19.9% (inactive) and 18.3% (inactive) and 5.2% (inactive) | 29.5% (inactive) and -30.4% (inactive) and 3.55% (inactive) | 4.85% (inactive) and -78.1% (inactive) and -14.2% (inactive) |
| COC1OC(COC(C)=O)C(OC(C)=O)C(OC(C)=O)C1NC(=O)N(CCCl)N=O (stereo not drawn) | -0.5% (inactive) and -15.6% (inactive) | -7.1% (inactive) and -8.6% (inactive) | -1.2% (inactive) and -13.6% (inactive) | 9.65% (inactive) and 20.3% (inactive) | 7.95% (inactive) and 16.2% (inactive) | -10.5% (inactive) and -14% (inactive) |
| CC(C)C(=O)/C=C/c1ccccc1 | 11.1% (inactive) and 21.2% (inactive) | -2.4% (inactive) and -2.75% (inactive) | 10% (inactive) and -5.25% (inactive) | 18.2% (inactive) and -12.6% (inactive) | 7.7% (inactive) and -3.95% (inactive) | 17.8% (inactive) and 8% (inactive) |
| Cc1ccc(CCO)cc1 | 2.3% (inactive) and 2.65% (inactive) | 0.95% (inactive) and 2.6% (inactive) | 6.95% (inactive) and -28.1% (inactive) | 0.5% (inactive) and -47.2% (inactive) | -4.9% (inactive) and -6.4% (inactive) | -2.75% (inactive) and 0.35% (inactive) |
| NC(N)=S | -10.2% (inactive) and 7% (inactive) | -2.4% (inactive) and -11.8% (inactive) | -6.1% (inactive) and 9% (inactive) | 32.8% (inactive) and 1.9% (inactive) | 3.75% (inactive) and 3.8% (inactive) | 0.35% (inactive) and -9.45% (inactive) |
| COc1cc2c(cc1OC)C1Cc3cc(OC)c(OC)cc3C(C2)N1C | 23.4% (inactive) and -37.9% (inactive) | 4.4% (inactive) and -16.9% (inactive) | -6.2% (inactive) and -5% (inactive) | 6.8% (inactive) and 2.6% (inactive) | -5.25% (inactive) and -3.2% (inactive) | -45% (inactive) and -24.2% (inactive) |
| Cc1ccc(C(O)(C(F)(F)F)C(O)(c2ccc(C)cc2)C(F)(F)F)cc1 (stereo not drawn) | 36.8% (inactive) and 99.2% (active) | 1.9% (inactive) and 99.5% (active) | -12.8% (inactive) and 99.3% (active) | -10.2% (inactive) and 99.4% (active) | -8.85% (inactive) and 99.3% (active) | -5.75% (inactive) and 99% (active) |
| CCOC(=O)C(N)CS (stereo not drawn) | -1.35% (inactive) and -31.1% (inactive) | -22.8% (inactive) and -66.1% (inactive) | -2.5% (inactive) and -6.05% (inactive) | -26.9% (inactive) and 7.05% (inactive) | -28.3% (inactive) and -30.7% (inactive) | 4.95% (inactive) and -27.9% (inactive) |
| CCCCCC(Br)C(Br)CC(Br)C(Br)CCCCCCCC(=O)c1ccc2ccccc2c1O (stereo not drawn) | 2.8% (inactive) and 22.1% (inactive) | -2.05% (inactive) and 0.5% (inactive) | 10.4% (inactive) and 2.9% (inactive) | 8.05% (inactive) and -2.25% (inactive) | -18.3% (inactive) and 5.9% (inactive) | -3.1% (inactive) and 7.15% (inactive) |
| CCN(CC)C(=O)N1CCN(C)CC1 | 26.1% (inactive) and -15.6% (inactive) | -26.9% (inactive) and -4.6% (inactive) | 1.4% (inactive) and -3.65% (inactive) | -41.1% (inactive) and 5.8% (inactive) | -1.1% (inactive) and 9.7% (inactive) | 15.2% (inactive) and -8% (inactive) |
| Cc1c(C)[n+](=O)c2ccccc2n1[O-] | 15.9% (inactive) and 7.2% (inactive) | -19.1% (inactive) and -4% (inactive) | -7.6% (inactive) and 3.5% (inactive) | -20.6% (inactive) and -2.05% (inactive) | -18.1% (inactive) and -3.6% (inactive) | 5.4% (inactive) and 5.85% (inactive) |
| C[N+](C)(C)CCOP(=O)(O)OP(=O)([O-])OCC1CCC(n2ccc(N)nc2=O)O1 (stereo not drawn) | 7.7% (inactive) and 4.45% (inactive) | -11.1% (inactive) and 0.25% (inactive) | -18.8% (inactive) and 9.2% (inactive) | 5.8% (inactive) and -2.15% (inactive) | -38.6% (inactive) and 2.55% (inactive) | -38.8% (inactive) and -3.45% (inactive) |
| O=c1[nH]c(F)nc2c1ncn2C1OC(CO)C(O)C1O (stereo not drawn) | -9.5% (inactive) and -20.3% (inactive) | -5% (inactive) and -12.8% (inactive) | -5.7% (inactive) and -20.9% (inactive) | -16.4% (inactive) and 8.4% (inactive) | 8.75% (inactive) and -10.6% (inactive) | -21.2% (inactive) and 6% (inactive) |
